Compounds with a hit are over-represented: about 2.2% of the library has one in this group of screens.
H9c2 protect: modulators protecting cardiomyocytes from myocardial damage | H9c2 cardiomyocytes, H2O2 injury protection, ATPLite, 2 h | protection from H2O2 cell death, % at 20 µM | 360,000 compounds, 0.63% hits;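 active means compounds giving at least 50% protection of heart cells from peroxide-induced death in the single-dose screen, raw or plate-pattern-corrected value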;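 further: 0% = DMSO wells with peroxide and 100% = DMSO wells without peroxide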
hiPSC survival: increases survival of single human iPS cells; hiPSC single-cell survival, ATPlite luminescence; 100% = ROCK inhibitor wells, 0% = DMSO; 360,000 compounds, 0.044% hits; AID 602274; survival enhancement, % at 20 µM; in the data active means survival enhancement above about 18%;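 further: cells exposed to compounds for 16 hours before the ATP read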
ABCB6 inh MLPCN: human ABCB6 transporter inhibition; Q9NP58; K562-ABCB6 porphyrin accumulation, flow cytometry, 1 h; hits give low values; fluorescence ratio to DMSO, % at 10 µM; 360,000 compounds, 0.19% hits; AID 602162;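 active means fluorescence ratio to DMSO below 75%, the collection mean minus 3 SD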;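 further: signal is porphyrin accumulated inside mitochondria; 100% equals median channel fluorescence of DMSO control wells; lower ratio means ABCB6 inhibition with less porphyrin fluorescence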
Myeloid diff 2: promotes myeloid progenitor differentiation | AID 624256 | calls only at 10 µM | ER-HoxA9 myeloid progenitors, lysozyme-GFP differentiation, flow cytometry | 360,000 compounds, 1% hits;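 active means normalized GFP-positive differentiation at or above the plate's own cutoff, the solvent-only control mean plus 3 SD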;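 further: cells exposed to compound for four days before flow analysis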
beta cell repl: induces beta-cell replication in MIN6 cells | MIN6 cells proliferation, ATPlite luminescence, 48 h; cells starved in 0.2% serum; 100% = growth in 10% serum | proliferation, % at 10 µM | 330,000 compounds, 0.29% hits;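 active means compounds whose signal lies at least 3.5 SD above the mean of all wells on their plate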;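 further: 0% = DMSO-treated cells in low-serum medium and 100% = 10% serum control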
Myeloid diff: compounds promoting myeloid differentiation. shares compounds with Myeloid diff 2. AID 651706. 2,300 compounds, 2% hits. calls only. ER-HoxA9 myeloid progenitors, GFP/Mac1 double-positive flow;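 active means share of green or green-and-red cells above 9 and 9% in run 1 or 4 and 3% in run 2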
GFP autofluor: counter-screen for myeloid differentiation promoters: compound fluorescence. shares compounds with Myeloid diff 2. ER-HoxA9 myeloid progenitors, no estrogen, GFP autofluorescence flow cytometry; vehicle wells 0%, positive control 100%. fluorescence response, % (no concentration beside the values). 2,300 compounds, 7.4% hits;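 active means over 5% cells positive for green fluorescent reporter, or over 2% positive for both it and APC stain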;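 further: range taken on the double positive population between DMSO and positive control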
Starred values were filed as active, the others as inactive; i = inactive; nt = no result given; + = active, no number.

SMILES	H9c2 protect	hiPSC survival	ABCB6 inh MLPCN	Myeloid diff 2	beta cell repl	Myeloid diff	GFP autofluor
COc1ccc(CCNC(=O)CN(c2ccc(OC)c(OC)c2)S(=O)(=O)c2ccccc2)cc1OC	7	0	100	i	1	nt	nt
COc1ccccc1CNC(=O)CSc1ccsc1[N+](=O)[O-]	8	-1	107	i	-2	i	1
CC1CCN(CC(=O)Nc2ccccc2C#N)CC1	-6	0	99	+	3	i	0
CCN(CC)S(=O)(=O)c1ccc(N/N=C/c2ccc(O)cc2)nc1	-8	-1	88	i	1	i	0
CCOc1ccc(S(=O)(=O)Nc2cccc(C(=O)N3CC(C)OC(C)C3)c2)cc1 (configuration not stated)	-2	0	100	i	2	nt	nt
CCCCCCn1c(N(CC)CC)nc2c1c(=O)[nH]c(=O)n2C	-1	-1	85	i	5	nt	nt
Nc1ccc(C#Cc2ccc3c(=O)c4ccccc4oc3c2)cc1	-7	1	115	i	-4	+	0
CCCCSc1nnc(CCCCCNC(=O)OC(C)(C)C)o1	-3	-2	80	+	-2	i	1
O=C(NCc1ccccc1Cl)C1CCCN(S(=O)(=O)c2cccc3nsnc23)C1 (configuration not stated)	1	4	92	i	-1	i	0
CN(C)C(=O)c1ccc(-n2cccn2)nc1	2	0	99	i	0	nt	nt
CCCn1c(NC(=O)c2ccc(C)cc2)nc2ccccc21	39	-3	97	i	-4	nt	nt
Oc1ccccc1N=Cc1c(O)ccc2oc3c(c12)CCCC3	7	0	107	i	-7	i	3
CS(=O)(=O)N1N=C(c2cccs2)CC1c1ccccc1O (configuration not stated)	3	3	208	i	2	nt	nt
CCn1c(C)nc2c(=O)oc3ccccc3c21	4	-3	100	i	-2	nt	nt
Cc1ccc(S(=O)(=O)Cn2nnnc2C(c2ccc(F)cc2)N2CCCCC2)cc1 (configuration not stated)	-4	-2	94	i	-3	nt	nt
Cc1ccc(-c2cc(C(=O)NCCc3ccccn3)c3ccccc3n2)c(C)c1	0	1	95	i	0	nt	nt
COc1ccc(CCNC(=S)NNC(=O)c2c(Br)c(C)nn2C)cc1OC	3	0	98	i	-3	nt	nt

Assay outcomes deposited in PubChem by several laboratories.
